The nature of experiment [1]: qHTS profiling of the MIPE4 collection as inhibitors of Plasmodium falciparum (DD2) proliferation (AID 743345; call rule not given here). The settings on record: P. falciparum Dd2 in erythrocytes, SYBR Green DNA, 72 h; at 28.5 µM (top of the series) unless noted. An outline of the steps: (§1)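 Parasite DNA was quantified by SYBR Green I fluorescence (ex 485, em 535 nm) after overnight lysis in saponin/Triton buffer at room temperature. Cultures at 0.3% parasitemia and 2.5% hematocrit were first exposed to compound for 72 h at 37 C; signals were normalised to artemisinin (0.29 uM) and vehicle wells.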

Experiment [2] can be described thus: qHTS profiling of the MIPE4 collection as inhibitors of Plasmodium falciparum (DD2) proliferation (Rep 2) (AID 743346; call rule not given here). The settings on record: P. falciparum Dd2 in erythrocytes, SYBR Green DNA, 72 h; at 28.5 µM (top of the series) unless noted. Put shortly:
as §1
In general terms: In qHTS, concentration-response curves come from the screen itself.

Experiment [3] can be described thus: qHTS profiling of the MIPE4 collection as inhibitors of Plasmodium falciparum (HB3) proliferation (AID 743347; call rule not given here;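 note: plate controls were DMSO vehicle wells for no effect and artemisinin wells for full effect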). To be noted: P. falciparum HB3 in erythrocytes, SYBR Green DNA, 72 h; at 28.5 µM (top of the series) unless noted. Put shortly: as §1
A short description of experiment [4]: High-throughput drug toxicity screening in the BPDCN cell line Gen2.2 (AID 1224824; call rule not given here;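 note: cells exposed to compounds for 48 h before reading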). The settings on record: Gen2.2 BPDCN cells; at 45.8 µM (top of the series) unless noted. Put shortly: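 CellTiter-Glo luminescence read after 48 h compound exposure at 37 C defines viability; percent activity set with DMSO as 100% and bortezomib (9.2 uM final) as 0%. 500 exponentially growing cells per well, RPMI plus 10% FBS.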

The nature of experiment [5]: High-throughput drug toxicity screening in the BPDCN cell line Cal-1 (AID 1224825; call rule not given here). The settings on record: Cal-1 BPDCN cell viability, qHTS; at 45.8 µM (top of the series) unless noted. Put shortly:
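CellTiter-Glo luminescence after 48 h compound exposure; percent activity scaled with DMSO as 100% and bortezomib (9.2 uM final) as 0%. Cal-1 cells seeded at 500/well in RPMI, 10% FBS, no phenol red.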

Experiment [6] can be described thus: qHTS assay for measurement of the activity of small molecule inhibitors on Zika virus induced Caspase-3 activity in human iPSC derived neural progenitor cells (hNPCs) (AID 1224857). Note: nearly all actives have a fitted effect of over 65% in size. Note: potency is the fitted concentration of half-maximal effect. Put shortly:
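Human iPSC-derived neural progenitor cells pretreated 1 hr with compounds, then infected with Zika virus (2 FFU/cell) for 6 hours at 37 C. Caspase-3/7 measured by Caspase-Glo luminescence; % inhibition calculated from induction scaled to uninfected (0%) and infected (100%) wells.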

Experiment [7] can be described thus: qHTS assay for measurement of the activity of small molecule inhibitors on Zika virus induced Caspase-3 activity in human astrocytoma cells (AID 1224859).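 Note: plate controls were ZIKV-infected untreated cells for no effect and uninfected cells for full effect.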 An outline of the steps:
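SNB-19 astrocytoma cells, 250/well, pretreated 1 h with compounds, then Zika virus at 2 FFU/cell for 6 h at 37 C; Caspase-Glo 3/7 luminescence after 30 min; percent inhibition normalised to uninfected and infected controls.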

Experiment [8] in a line: qHTS Screen of the MIPE 4.0 Collection Against Ewings Sarcoma (TC71) (AID 1259253). Note: nearly all actives have a fitted effect of over 40% in size. Note: potency is the fitted concentration of half-maximal effect. Put shortly: (§2)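 Dose series incubated 48 h with cells in RPMI plus 5% FBS, glutamine and penicillin/streptomycin; cell viability then quantified via CellTiter-Glo.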
Experiment [9] can be described thus: qHTS Screen of the MIPE 4.0 Collection Against Ewings Sarcoma (TC32) (AID 1259256). Note: nearly all actives have a fitted effect of over 45% in size. Note: potency is the fitted concentration of half-maximal effect. An outline of the steps: as §2
A short description of experiment [10]: qHTS assay to identify small molecule inhibitors of chordoma cells - UCH-1 (AID 1259355). Note: nearly all actives have a fitted effect of over 55% in size. Note: potency is the fitted concentration of half-maximal effect. Put shortly:
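Screening used approved and investigational drugs in 15-point titration against 800 seeded cells per well. A fixed combination of auranofin with camptothecin, doxorubicin, rubitecan and topotecan followed compound addition, and growth was scored by CellTiter-Glo after 48hr.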

Experiment [11] is described as follows: qHTS assay to identify small molecule inhibitors of chordoma cells - UCH-2 (AID 1259356). Note: % is set by controls: 0 for no effect and ±100 for the full control effect.
Experiment [12] is described as follows: qHTS Screen of the MIPE 4.0 Collection Against Ewings Sarcoma (EW8) (AID 1259255).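 Note: 100% = DMSO-treated cells and 0% = medium-only wells without cells; nearly all actives have a fitted effect of over 35% in size.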 An outline of the steps:
as §2

Experiment [13] can be described thus: P-glycoprotein substrates identified in KB-3-1 adenocarcinoma cell line, qHTS therapeutic library screen (AID 1346986). Note: nearly all actives have a fitted effect of over 60% in size. The settings on record: outcome: dose series up to 44.5 µM unless noted. An outline of the steps:
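Viability by CellTiter-Glo after 72 h compound exposure at 37 degree C, 5% CO2. Cytotoxic call: curve class -1.1 to -2.4, maximum response >50%, AC50 < 10 uM, compared across KB-3-1 and P-gp-overexpressing KB-8-5-11.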

A short description of experiment [14]: Identifying Small Molecule Inhibitors of Pancreatic Cancer Stem Cells (SN12C, Adherent) (AID 1259358).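 Note: cell survival measured after 48 h of compound exposure.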 An outline of the steps:
(§3)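 Endpoint: ATP-based luminescence, 48 h drug exposure. Bortezomib at 9.2 uM final as full-kill control; DMSO vehicle as negative control; activity normalized between vehicle and cell-free wells.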

Experiment [15] can be described thus: Identifying Small Molecule Inhibitors of Pancreatic Cancer Stem Cells (SN12C, Spheroid) (AID 1259360).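 Note: 100% = DMSO-treated cells and 0% = wells without cells.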 An outline of the steps: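 Luminescent ATP readout (CellTiter-Glo) quantifies surviving cells after a 48 h drug incubation. Normalization uses DMSO wells as no inhibition and media-only wells as full inhibition; bortezomib served as positive control.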
The nature of experiment [16]: Identifying Small Molecule Inhibitors of Pancreatic Cancer Stem Cells (A278, Adherent) (AID 1259361).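 Note: 100% = DMSO-treated cells and 0% = cell-free media-only wells; nearly all actives have a fitted effect of over 35% in size.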 Put shortly:
as §3

Where “and” joins values, the source holds several entries; their conditions need not be identical. Equal values may be shown once. Results filed as inconclusive are left out. A structure can be active in one record and inactive in another. Calls of active or inactive are those of the source. Unless noted, calls come from the whole dose curve; as a rule, active = well fitted curve in the direction sought with a large enough effect; inconclusive = small, poorly fitted or top-dose-only effect, or another doubt; inactive = no such curve, though single readings can be large; an effect the other way counts as inactive or inconclusive.

As for `CC(C)NCC(O)COc1ccc(CCOCC2CC2)cc1` (stereo not drawn), in experiment [1], the parasite growth remaining, % of DMSO control (lower = more inhibition) was found to be 89.8%. In [2], the parasite growth, % of control (lower = inhibition) is 46.9%. The compound further yielded a growth, % of control in [3] of 57.9%. Moreover, the cell viability, % of control (lower = more cytotoxic) in [4] stood at 88.1%. Also, the viability (% of control) in [5] turned out to be 97%. The Potency entry in experiment [6], in experiment [7], in experiment [8], in experiment [9] and in experiment [10] was “inactive” in each case. Besides, the compound was classed as inactive in experiment [11].

With `Cc1cnc(C(=O)NCCc2ccc(S(=O)(=O)NC(=O)NC3CCCCC3)cc2)cn1`, in experiment [1], the parasite growth remaining, % of DMSO control (lower = more inhibition) stood at 12.7%. The growth, % of control in experiment [3] worked out at 3.73%. Moreover, the cell viability, % of control (lower = more cytotoxic) in [4] came out at 112%. Further, in experiment [5], the viability (% of control) came out at 58.3%. Further, the Potency result in experiment [6], in experiment [7] and in experiment [10] was “inactive” in each case. In addition, in [11], the outcome was inactive.

On to `CCOC(=O)Nc1ccc(NCc2ccc(F)cc2)nc1N`, for which the cell viability, % of control (lower = more cytotoxic) in experiment [4] turned out to be 166%. Besides, the viability (% of control) in [5] worked out at 96.5%. Also, the Potency entry in experiment [6], in experiment [7] and in [10] was “inactive” in each case. The compound was called inactive in experiment [11].

`CC1COc2c(N3CCN(C)CC3)c(F)cc3c(=O)c(C(=O)O)cn1c23` (stereo not drawn): in experiment [1], the parasite growth remaining, % of DMSO control (lower = more inhibition) was 84.7%. Besides, the growth, % of control in experiment [3] came out at 76.3%. Besides, the cell viability, % of control (lower = more cytotoxic) in experiment [4] stood at 147%. In experiment [5], the viability (% of control) was found to be 42.1%. Besides, the Potency entry in experiment [6], in [7], in [12], in experiment [9] and in experiment [10] was “inactive” in each case. The compound was called inactive in [11] and in experiment [13].

Consider `OCCN1CCN(CCCN2c3ccccc3Sc3ccc(C(F)(F)F)cc32)CC1`, for which the parasite growth remaining, % of DMSO control (lower = more inhibition) in [1] was 10.5%. In addition, the parasite growth, % of control (lower = inhibition) in experiment [2] is 23.4%. Besides, the growth, % of control in [3] stood at 10.5%. Also, the cell viability, % of control (lower = more cytotoxic) in experiment [4] amounted to 85.8%. Further, the viability (% of control) in [5] is 6.77%. For the same compound, the Potency result in [6] and in experiment [7] was “inactive” throughout. In addition, the Potency in experiment [9] is 23.5 µM (active); in experiment [10], 31.6 µM (active).

As to `CN(C)CCOC(c1ccccc1)c1ccccc1`, the parasite growth remaining, % of DMSO control (lower = more inhibition) in experiment [1] turned out to be 39.2%. Moreover, in experiment [2], the parasite growth, % of control (lower = inhibition) came out at 41.2%. This compound had a growth, % of control in experiment [3] of 100%. Also, in [4], the cell viability, % of control (lower = more cytotoxic) amounted to 136%. Besides, the viability (% of control) in [5] was 38.8%. For the same compound, the Potency result in experiment [6], in experiment [7] and in [12] was “inactive” throughout. The call in experiment [11] and in experiment [13] was inactive.

With `Clc1ccc(C(c2ccccc2Cl)C(Cl)Cl)cc1` (stereo not drawn), in [1], the parasite growth remaining, % of DMSO control (lower = more inhibition) turned out to be 51.1%. Moreover, the growth, % of control in [3] is 50.8%. In addition, the cell viability, % of control (lower = more cytotoxic) in experiment [4] amounted to 22.5%. Further, the viability (% of control) in experiment [5] worked out at 18.1%. Besides, the Potency entry in [6], in [7] and in [10] was “inactive” each time. Also, in [11], the call was inactive.

As for `CN1CCN(CCCN2c3ccccc3Sc3ccc(Cl)cc32)CC1`, the parasite growth remaining, % of DMSO control (lower = more inhibition) in experiment [1] came out at 13%. This compound returned a parasite growth, % of control (lower = inhibition) in experiment [2] of 28.4%. In [3], the growth, % of control worked out at 7.64%. Moreover, the cell viability, % of control (lower = more cytotoxic) in experiment [4] was 107%. In [5], the viability (% of control) stood at 22.7%. In addition, the Potency result in [6] and in [7] was “inactive” each time. Besides, the Potency in experiment [9] was 26.4 µM (active).

As for `NC12CC3CC(CC(C3)C1)C2`, the parasite growth remaining, % of DMSO control (lower = more inhibition) in [1] stood at 72%. The parasite growth, % of control (lower = inhibition) in experiment [2] came to 25.9%. In addition, the growth, % of control in experiment [3] was determined as 4.58%. Moreover, the cell viability, % of control (lower = more cytotoxic) in [4] came out at 60.9%. For the same compound, the viability (% of control) in experiment [5] was found to be 9.3%. In addition, the Potency entry in experiment [6], in [7] and in experiment [10] was “inactive” each time. The Potency in [8] is 26.4 µM (active). The result in experiment [11] was inactive.

In the case of `CCc1cccc2c3c([nH]c12)C(CC)(CC(=O)O)OCC3` (stereo not drawn), the parasite growth remaining, % of DMSO control (lower = more inhibition) in [1] was found to be 86%. Besides, in experiment [3], the growth, % of control was found to be 94.1%. Also, in experiment [4], the cell viability, % of control (lower = more cytotoxic) turned out to be 138%. Besides, the viability (% of control) in [5] is 128%. Further, the Potency result in experiment [6], in experiment [7], in [12], in experiment [9] and in experiment [10] was “inactive” throughout. Also, the call in experiment [11] was inactive.

In the case of `NC(CO)C(=O)NNCc1ccc(O)c(O)c1O` (stereo not drawn), the parasite growth remaining, % of DMSO control (lower = more inhibition) in experiment [1] is 125%. Moreover, the parasite growth, % of control (lower = inhibition) in [2] stood at 89.1%. This compound came in with a growth, % of control in experiment [3] of 99.5%. Further, the cell viability, % of control (lower = more cytotoxic) in experiment [4] is 86.9%. The viability (% of control) in experiment [5] was determined as 79.5%. In addition, the Potency entry in experiment [6] was “inactive and 7.43 µM (active)”; in experiment [9], 26.4 µM (active). Moreover, the Potency result in [7] and in experiment [10] was “inactive” each time. Further, the compound was called inactive in experiment [11].

`Cn1ccc2cc3c(cc21)CCN3C(=O)Nc1cccnc1`: the parasite growth remaining, % of DMSO control (lower = more inhibition) in experiment [1] amounted to 72.7%. The compound further registered a growth, % of control in experiment [3] of 56%. Also, in [4], the cell viability, % of control (lower = more cytotoxic) was found to be 100%. Also, in experiment [5], the viability (% of control) was 69.5%. Also, the Potency entry in experiment [6], in [7], in experiment [10] and in experiment [14] was “inactive” throughout. The Potency in experiment [8] was 23.5 µM (active). Moreover, the compound was called inactive in experiment [11] and in experiment [15]. Further, the IC50 (viability decrease) result in experiment [16] was “inactive”.

Values taken from PubChem BioAssay (NCATS).
